miR-21 act: qHTS Assay for Modulators of miRNAs and/orActivators of miR-21. HeLa miR-21 FLuc reporter, luciferase, 48 h. Potency, µM (titrated, usually from 38.3 µM), for inactives: at the highest dose activity change, positive = activation, most hits filed as activators. 340,000 tested, under 10 active;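 further: % of control where 0% means no effect; miR-21 action dims this reporter so a rising signal means less miR-21 action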
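HeLa cells endogenously expressing miR-21, stably carrying CMV-driven firefly luciferase with a downstream miR-21 binding site, 2000 cells/well. Titrations up to approximately 40 uM, 48 hours; luciferase luminescence read.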
TDP1 cell CPT: qHTS for Inhibitors of human tyrosyl-DNA phosphodiesterase 1 (TDP1): qHTS in cells in presence of CPT. chicken DT40 Tdp1-/-;hTDP1 cells + 20 nM CPT, ATP luminescence, 48 h. Potency, µM (doses to about 46.2 µM), inactives show at the top dose activity change, negative = growth inhibition, usual class: inhibitors. hit rate 12% among 420,000; further: potency means the concentration at half of the fitted maximal effect; on the % scale 0 is the no-effect control and ±100 the full control effect; nearly all actives have a fitted effect of over 55% in size
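Cell growth measured by CellTiter-Glo luminescence after a minimum 48 h, 37 C compound exposure with 20 nM CPT in Tdp1-knockout DT40 cells stably expressing hTDP1, seeded 400/well; qHTS titration format.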
uPA generation: qHTS for Inhibitors of Cell Surface uPA Generation; cell surface uPA generation assay, qHTS; Potency, µM (highest dose often 38.3 µM), for inactives: top-dose activity change, negative = inhibition, hits mostly inhibitors; hit rate 0.31% among 330,000; AID 540303, 2011; active means well fitted inhibition curve with a large enough effect; inconclusive means small, poorly fitted or top-dose-only effect; inactive means no such curve, though single readings can be large or run the other way; tested in mouse RAW 264.7 cells; further: potency means the concentration at half of the fitted maximal effect; on the % scale 0 is the no-effect control and ±100 the full control effect; nearly all actives have a fitted effect of over 55% in size
TDP1 inh: qHTS Assay for Inhibitors of Tyrosyl-DNA Phosphodiesterase (TDP1); Potency, µM (top dose mostly 130 µM), inactives show at the highest dose activity change, negative = inhibition, most hits filed as inhibitors; recombinant TDP1, AlphaScreen DNA substrate cleavage; hit rate 0.28% among 350,000; AID 485290, 2010; Tyrosyl-DNA phosphodiesterase 1 (Homo sapiens), Q9NUW8; further: potency means the concentration at half of the fitted maximal effect; on the % scale 0 is the no-effect control and ±100 the full control effect; nearly all actives have a fitted effect of over 40% in size
Target sequence (Q9NUW8 whole entry, looked up): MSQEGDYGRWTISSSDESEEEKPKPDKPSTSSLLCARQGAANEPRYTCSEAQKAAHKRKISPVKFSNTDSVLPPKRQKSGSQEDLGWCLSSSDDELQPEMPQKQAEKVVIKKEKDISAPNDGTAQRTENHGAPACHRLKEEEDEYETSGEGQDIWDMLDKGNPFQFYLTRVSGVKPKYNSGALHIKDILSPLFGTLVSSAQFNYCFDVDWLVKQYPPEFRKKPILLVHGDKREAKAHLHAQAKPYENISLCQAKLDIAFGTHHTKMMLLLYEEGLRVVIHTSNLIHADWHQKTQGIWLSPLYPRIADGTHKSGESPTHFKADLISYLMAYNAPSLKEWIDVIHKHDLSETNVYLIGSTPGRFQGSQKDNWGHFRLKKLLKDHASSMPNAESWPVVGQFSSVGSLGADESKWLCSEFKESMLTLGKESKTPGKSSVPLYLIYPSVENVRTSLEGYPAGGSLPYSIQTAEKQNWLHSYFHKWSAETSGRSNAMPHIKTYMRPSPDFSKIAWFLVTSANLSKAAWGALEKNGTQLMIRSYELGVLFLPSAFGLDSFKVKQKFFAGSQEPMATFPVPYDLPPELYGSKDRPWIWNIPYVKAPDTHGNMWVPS
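Tdp1 1 nM final; 15 min RT w/ cpd; substrate 15 nM, 5 min; beads 10 ug/ml, 10 min; AlphaScreen read. Neg ctrl: no enzyme.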
TDP1 cell noCPT: qHTS for Inhibitors of human tyrosyl-DNA phosphodiesterase 1 (TDP1): qHTS in cells in absence of CPT; DT40 Tdp1-/- hTDP1 cells, no CPT, ATP luminescence, 48 h; Potency, µM (series often up to 46.2 µM), for inactives: at the top dose activity change, negative = growth inhibition, usual class: inhibitors; hit rate 15% among 420,000; AID 686978, 2013; further: potency means the concentration at half of the fitted maximal effect; on the % scale 0 is the no-effect control and ±100 the full control effect; nearly all actives have a fitted effect of over 55% in size
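Readout: luminescence from CellTiter-Glo after 30 min in the dark at RT. Cells: DT40 Tdp1-/- with stable hTDP1, 400/well. Exposure: compounds alone, ≥48 hr, 37 °C.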
* = called active by the depositor; ? = inconclusive; . = no result given; ! = not confirmed by another sample; [ ] = dose if it differs, or a comment. Most compounds without a hit are left out; they make up all but 16% or so of the library. Unless noted, the call rests on the fitted dose curve; in most records, active means well fitted curve in the direction sought with a large enough effect; inconclusive means small, poorly fitted or top-dose-only effect, or another doubt; inactive means no such curve, though single readings can be large; an effect the other way counts as inactive or inconclusive.

SMILES	miR-21 act	TDP1 cell CPT	uPA generation	TDP1 inh	TDP1 cell noCPT
COc1ccccc1CC(=O)NCCc1ccccc1	-9%	-2%	15%	1%	23%
O=C(Nc1nncs1)c1ccc(F)c(S(=O)(=O)N2CCCCC2)c1	-1%	-11%	-2%	4%	3%
CCOC(=O)/C(=N/Nc1ccc(C)cc1)S(=O)(=O)c1ccc(Cl)cc1	-15%	16µM*	-10%	5%	?
Cc1ccc(-c2onc(C)c2C)cc1S(=O)(=O)N1CCOc2ccccc21	18%	18µM*	-19%	9%	21µM*
Cn1cnc([N+](=O)[O-])c1S(=O)(=O)Oc1ccccc1	.	0.65µM*	-18%	.	1µM*
CCN(C(=O)CCc1nc(-c2ccc(C)cc2)no1)c1cccc(Cl)c1	3%	21µM*	.	-9%[12.3 µM]	?
COc1ccc(-c2nc(SCC(=O)Nc3ccc4c(c3)OCCO4)c(-c3ccccc3)[nH]2)cc1	25%	?	.	-2%[12.3 µM]	23µM*
CCCCN(CCCC)CCCNC(=O)C1CC(c2ccc(C(F)(F)F)cc2)=NO1 (configuration not stated)	-2%	?	13%	6%	?
CC(=O)N/N=C\c1cccc(OC/C=C/c2ccccc2)c1	-53%	-22%	4%	2%	-7%
CC1=C(C(=O)Nc2ccccc2)C(c2ccccc2C)n2nc(SCC(=O)c3ccc(C)cc3)nc2N1 (configuration not stated)	1%	5.8µM*	.	-3%	18µM*
COC(=O)C1=C(Nc2ccc(C)cc2)C=C(C)C(C(=O)OC)C1c1cccc(OC)c1 (configuration not stated)	18%	?	.	3%	?
COc1ccc(S(=O)(=O)NCc2ccc(C(=O)NCCN(C)Cc3ccccc3)cc2)cc1	.	18µM*	.	.	21µM*
COCCCn1c(SCC(=O)Nc2ccccc2OC)nc2c(sc3ccccc32)c1=O	21%	23µM*	.	2%	26µM*
COC(=O)[C@@]12C[C@@H](CC(=O)NCC3CCCCC3)C(=O)N(Cc3cccc4ccccc34)C1=CCC(C)(C)C2	.	21µM*	.	.	16µM*
O=C(c1ccco1)N1CCN(c2ccc(F)cc2)CC1	-45%	?	-2%	5%	-26%
Cc1cc(NC(=O)c2cc(CC(C)C)on2)n(-c2ccccc2)n1	-2%	-8%	-1%	-3%	1%
CN(C)C(=O)c1cccc(COc2ccc(N3C(N)=NC(N)=NC3(C)C)cc2Cl)c1	.	0.018µM*	.	.	0.16µM*
COc1ccc(NC(=O)CSc2nnc(-c3cccs3)n2N)c(OC)c1	.	4%	1%	3%[0.505 µM]	1%
Cc1ccc(Cl)cc1N1CCN(C(=O)CCCn2c(=O)c3cccn3c3cccnc32)CC1	-4%	?	18%	3%	29µM*
CC(C)=CCC12Oc3cc(O)ccc3C1(O)Oc1cc(O)c([C@H]3C=C(C)CC(c4ccc(O)cc4O)[C@H]3C(=O)c3ccc(O)cc3O)c(O)c1C2=O (some centres not stated)	.	?	5%	.	26µM*
CNC(=O)C1Cc2c(-c3ccccc3Oc3ccccc3)ccnc2O1 (configuration not stated)	.	?	.	.	-27%
COc1ccccc1S(=O)(=O)CC(O)COc1ccccc1Cl (configuration not stated)	-4%	-14%	3%	1%	0%
CS(=O)(=O)N(Cc1ccc(Cl)cc1)c1ccc(C(=O)N/N=C/c2cc3ccccc3nc2Cl)cc1	-4%	?	-2%	5%	23µM*
O=C(/C=C/c1c(F)cccc1Cl)Nc1nc2ccccc2[nH]1	-70%	-6%	-2%	2%	?
COc1ccc(NC(=O)c2cc3ccccc3cc2OC)cc1	-29%	29µM*	4%	.	?
SMILES	miR-21 act	TDP1 cell CPT	uPA generation	TDP1 inh	TDP1 cell noCPT
CCC(C)NC(=O)c1cn(-c2cccc(C)n2)cn1 (configuration not stated)	-51%	14%	-4%	1%	-2%
Cc1nc2ccc(-c3nc4ccccc4o3)cc2[nH]1	-29%	-15%	-10%	0%	?
CC(=O)Nc1cccc(-c2cc(NC=O)c3ncc(-c4ccc(C(C)=O)cc4)n3c2)c1	.	?	.	.	16µM*
Cc1cc(Br)cn2c(Cc3ccccc3)c(-c3ccccc3)nc12	.	29µM*	.	.	?
COC(=O)C(C)Sc1nc2c(cnn2-c2ccc(Cl)cc2)c(=O)[nH]1 (configuration not stated)	-3%	-16%	0%	.	10%
CC(=O)c1ccc(Nc2cc(C)nc3ccc(C)cc23)cc1	17%	?	-5%	-4%	?
COc1ccc(-c2ccc(CNc3ccc4[nH]c(=O)[nH]c4c3)o2)cc1Cl	-18%	?	.	4%	?
COCCNC(=O)c1oc2ccc3c(c2c1C)C(O)CC(C)(C)O3 (configuration not stated)	-10%	1%	-40%	.	11%
Clc1cccc(-n2ncc3c(NCCCn4ccnc4)ncnc32)c1	-52%	21µM*	.	10%	?
CC(C)COc1ccc(C(=O)NC(=S)Nc2ccc(CN3CCOCC3)cc2)cc1	-3%	-6%	3%	8%	-16%
CC(C)C(O)(c1ccccc1)C(CN1CCOCC1)c1ccccc1 (configuration not stated)	11%	?	-11%	.	?
O=S(=O)(c1ccc2oc3ccccc3c2c1)N1CCCC1	-10%	-23%	3%	-4%	?
COc1ccc(CNC(=O)C(C)Cc2ccccc2)cc1O (configuration not stated)	-3%	-15%	6%	4%	-15%
COCCN(C(=O)COC(=O)C1=COCCO1)c1c(N)n(Cc2ccccc2)c(=O)[nH]c1=O	-1%	-3%	-1%	2%	0%
CN(c1ccccc1)S(=O)(=O)c1cccc(NC(=O)Nc2ccc(Cl)cc2C#N)c1	-6%	?	2%	0%	23µM*
O=C(/C=C/c1ccccc1)Nc1ccc(C(=O)N2CCCCC2)cc1	-29%	?	6%	4%	?
